Screening data from PubChem.
Rows were chosen to be rich in hits. Some 3.7% of all compounds tested hit in one or more screens of this group.
GDH-TPI inh = GDH-TPI coupling enzyme inhibitors, primary screen, artefact control for M. tuberculosis FBA inhibitor project, biochemical, absorbance, full deck; GDH-TPI coupled enzyme counterscreen, NADH absorbance; inhibition, % at 4.8 µM; hit rate 1.2% among 360,000; AID 588335, 2011; in the data active = inhibition above about 30%;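 note: 0% = DMSO wells and 100% = wells lacking the enzyme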
FadD28 binding = inhibitors of FadD28 bisubstrate probe binding, primary screen, biochemical, fluorescence polarization, single point; Mycobacterium tuberculosis FadD28 fatty-acid-AMP ligase; inhibition, % at 12.5 µM; hit rate 0.22% among 360,000; AID 588549, 2011; in the data active = inhibition above about 8.5%, passing the limit was not always enough; inconclusive = no clear call, values can overlap the other calls
Rv3671c protease = Rv3671c serine protease inhibitors, primary screen, biochemical, fluorescence polarization, M. tuberculosis H37Rv | inhibition, % at 5.96 µM | hit rate 0.048% among 320,000 | AID 2606, 2010; in the data active = inhibition above about 38%;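 note: extracellular domain of Rv3671c used as enzyme; 0% = enzyme with DMSO and 100% = no enzyme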
Target sequence (P9WHR9 whole entry, looked up, the tested form may be a part): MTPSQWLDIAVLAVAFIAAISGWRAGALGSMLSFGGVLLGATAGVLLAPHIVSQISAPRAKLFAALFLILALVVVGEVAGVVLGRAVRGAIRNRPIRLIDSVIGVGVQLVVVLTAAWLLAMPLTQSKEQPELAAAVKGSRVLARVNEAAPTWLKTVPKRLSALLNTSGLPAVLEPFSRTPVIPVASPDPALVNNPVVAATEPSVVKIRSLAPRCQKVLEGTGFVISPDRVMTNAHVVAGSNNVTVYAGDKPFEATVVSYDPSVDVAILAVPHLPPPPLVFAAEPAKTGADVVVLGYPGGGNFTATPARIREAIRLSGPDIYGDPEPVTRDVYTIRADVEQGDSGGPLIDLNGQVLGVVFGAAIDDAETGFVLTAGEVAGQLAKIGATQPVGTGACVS
UGM FP inh = M. tuberculosis UGM enzyme inhibitors, primary screen, biochemical, fluorescence polarization, single point; UDP-galactopyranose mutase (Mycobacterium tuberculosis (strain ATCC 25618 / H37Rv)), …; AID 504406, 2011; hit rate 0.06% among 320,000; inhibition, % at 10 µM; purified UGM, fluorescence polarization probe displacement; in the data active = inhibition above about 10%, passing the limit was not always enough; inconclusive = no clear call, values can overlap the other calls
FBA Mtb inh = Mtb FBA enzyme inhibitors, primary screen, biochemical, fluorescence, strain H37Rv; purified M. tuberculosis FBA, fluorescence read-out; AID 588726, 2011; hit rate 2.3% among 360,000; inhibition, % at 1 µM; Fructose-bisphosphate aldolase (Mycobacterium tuberculosis (strain ATCC 25618 / H37Rv)), …; in the data active = inhibition above about 27%;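 note: 0% = vehicle and 100% = reference inhibitor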
Mtb betalactam = beta-lactam sensitization of Mtb H37Rv, H37Rv; M. tuberculosis H37Rv growth with meropenem, percent inhibition; inhibition, % at 25 µM; hit rate 0.27% among 330,000; call rule not given here;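 note: growth measured after seven days incubation then overnight dye step; 0% = bacteria only wells and 100% = bacteria with antibiotic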
Active calls of the source: *; ? = inconclusive; / = not tested or not shown; + = active, no number.

SMILES	GDH-TPI inh	FadD28 binding	Rv3671c protease	UGM FP inh	FBA Mtb inh	Mtb betalactam
COc1ccc2oc(-c3ccccc3[N+](=O)[O-])cc(=O)c2c1	4.4	-3.4	7.8	-1.6	2.5	-0.5
CN=C(C[N+](=O)[O-])NCCSCc1ccc(CN(C)C)o1	6.3	-1.8	1.7	/	-2.2	-0.9
CC(=O)C1=C(O)C(=O)N(CCCO)C1c1ccccc1 (configuration not stated)	20.0	-2.6	-9.9	-1.3	0.6	5.0
CCN(CC)c1ccc(CC2C(=O)N(C)C(=O)N(C)C2=O)cc1	8.6	-4.5	-44.2	0.2	41.6*	-3.2
Cc1[nH]n(-c2ccccc2)c(=O)c1C=Nc1ccc2[nH]c(=O)[nH]c2c1	15.2	-2.0	-5.7	-0.8	1.9	8.9
COCCn1c(-c2ccco2)nc2nc3ccccc3nc21	36.8*	1.0	1.5	-0.6	+	-4.6
CCOC(=O)/C(C#N)=C1/C=CN(C)C(C)=N1	67.3*	-1.3	-8.8	4.4	-2.0	1.5
CC(OC(=O)c1nc(Cl)ccc1Cl)C(=O)NCc1ccccc1 (configuration not stated)	3.5	-2.5	/	/	-2.8	/
Cc1cc(=O)[nH]c(N/N=C/c2ccc(Cl)c([N+](=O)[O-])c2)n1	8.9	-1.8	-2.4	1.2	-2.0	-7.1
C=CCn1c(SCC(=O)N(CC)C2CCS(=O)(=O)C2)nc2scc(-c3ccccc3)c2c1=O (configuration not stated)	2.2	-2.2	/	/	-0.4	/
O=C(N/N=C/c1ccc(OCc2ccccc2)cc1)c1ccco1	13.0	-3.8	-8.0	-0.4	-3.9	-1.8
COc1cc(/C=N/NC(=O)c2ccccc2NS(=O)(=O)c2cccs2)ccc1O	35.8*	1.0	/	/	7.5	/
COC1=C/C(=C/c2c(N)n3c(nc2=O)sc2cc(S(C)(=O)=O)ccc23)C=CC1=O	51.9*	1.7	-15.1	0.0	-4.6	-6.9
C=CCN(c1ccc(F)cc1)S(=O)(=O)c1cc(C(=O)NC2CC2)ccc1Cl	8.4	-1.5	/	/	-1.3	/
C[C@@H]1CN([C@@H](C)CO)C(=O)c2cc(C3=CCCCC3)cnc2O[C@H]1CN(C)C(=O)Nc1cccc(F)c1	1.4	-1.8	/	/	-0.3	/
O=C(CNS(=O)(=O)c1cccs1)N1CCN(c2ccccn2)CC1	7.5	-1.2	6.1	-1.6	87.2*	1.2
O=C1OCCN1C(=O)[C@H]1[C@H](c2ccc(F)cc2)C(c2ccccc2)=NN1c1ccccc1	10.0	-1.4	/	/	13.3	/
COc1ccc(-n2c(=O)/c(=C\c3cccs3)s/c2=C(/C#N)C(=O)NCCN2CCOCC2)cc1	34.1*	0.9	0.4	0.4	-4.7	-1.4
COc1ccc(C(=O)NCCc2ccccc2)cc1OC	4.3	-0.1	0.2	0.3	2.0	-0.4
COc1ccc(-c2nnn(CC(=O)c3c[nH]c4ccccc34)n2)cc1OC	1.4	14.6*	-21.2	2.9	-3.6	-10.0
CCc1sc(/C=C(/C#N)C(N)=S)cc1[N+](=O)[O-]	-1.2	17.5*	/	/	0.0	/
N#Cc1nc(-c2cccc3ccccc23)oc1N1CCCCC1	11.4	-0.6	-4.5	3.7	4.4	-6.9
Cc1noc(/C=C/c2ccccn2)c1[N+](=O)[O-]	36.4*	-3.0	0.0	1.7	-3.1	91.3
CCc1c(C)nc(SCC(=O)NNC(=O)c2ccco2)[nH]c1=O	-4.8	-2.6	-4.6	5.2	-5.8	6.5
COCCn1c(C)cc(/C=C(\C#N)C(=O)OC(C)C(=O)Nc2ccc(NC(C)=O)cc2)c1C (configuration not stated)	38.5*	-4.7	-3.0	-1.3	-0.2	-3.0
SMILES	GDH-TPI inh	FadD28 binding	Rv3671c protease	UGM FP inh	FBA Mtb inh	Mtb betalactam
O=C(N/N=C/c1cc(Cl)c(O)c(Cl)c1)c1cc2c(ccc3ccccc32)o1	32.0*	39.1*	28.9	3.3	3.5	?
COc1ccc(C2=NN(C(=O)c3cccs3)C(c3ccccc3OC)C2)cc1OC (configuration not stated)	34.1*	-5.7	-13.2	0.2	2.6	23.6
CCCc1c(O)c2ccccc2n(-c2ccccc2)c1=O	13.8	-0.2	-3.8	-2.1	44.7*	19.4
Cc1cccnc1Oc1ncccc1N	-3.5	-5.1	-1.7	-5.6	0.8	-2.9
CCOC(=O)c1cc(-c2ccc(/C=C3/C(=O)NC(=O)C(C#N)=C3C)o2)ccc1Cl	34.6*	15.2*	-5.4	4.2	2.3	4.6
CN(C)Cc1ccc(CNC(=O)COc2ccc3ccccc3c2)cc1	-0.7	-2.9	-7.2	-0.2	1.1	-4.3
CC1=NN(c2cccc(C(=O)O)c2)C(=O)/C1=C\C=C\c1ccco1	3.0	11.3*	2.2	-0.4	-12.2	1.8
Cn1c(=O)[nH]c2c(c1=O)CCO2	-4.1	-2.7	/	/	-0.7	/
COc1cc(/C=N/NC(=O)c2sc(N)c(C#N)c2C)ccc1O	60.7*	-1.5	-14.9	-0.3	-4.4	7.1
Cc1ccc2[nH]c3c(c2c1)CCCC3=O	12.0	-2.7	-1.5	-2.3	12.1	5.7
NC(=O)c1cc(S(=O)(=O)N2CCOCC2)ccc1Sc1ccccc1N	1.4	-4.4	/	/	0.3	/
CSc1nc2nc(C(F)(F)F)cc(-c3ccccc3)n2n1	24.3	-3.2	-7.2	1.4	33.8*	-5.9
CCOC(=O)N/N=C(C)/C=C/c1ccco1	22.6	0.0	8.5	-1.2	3.8	0.4
COC(=O)C1C2OC(C(Br)C2Br)C1C(=O)OC (configuration not stated)	2.2	-2.8	/	/	-2.5	/
COc1cccc(OCCNS(=O)(=O)c2ccccc2[N+](=O)[O-])c1	5.7	-5.7	1.7	-0.6	1.2	-2.8
CN1C(=O)CC2(C)C1=CCc1scnc12 (configuration not stated)	/	-2.5	/	/	0.8	/
O=C(c1cnc2n(c1=O)CCS2)N1CCCc2ccccc21	2.5	-1.6	8.1	-3.8	-3.5	-8.8
CCCCn1nc2cc(C(=O)NCc3ccccc3)ccc2c1OCC	1.2	1.3	7.6	-1.5	67.9*	50.5
Nc1cc(=O)nc2cn[nH]n12	7.1	-1.7	/	/	-1.2	/
COC(=O)Cn1c(=NC(=O)c2ccc(S(=O)(=O)N3CCOCC3)cc2)sc2cc(S(N)(=O)=O)ccc21	32.1*	-7.0	-17.9	0.9	2.1	1.8
CC1C2(C)OC(=N)C(C#N)(C(C)O2)C1(C#N)C#N (configuration not stated)	13.1	5.5	1.9	3.3	127.7*	-5.7
CCN1C(=O)[C@@H]2[C@@H](c3ccc(-c4cc(C(C)=O)cs4)cc3)N3CCC[C@@]3(C(=O)OC)[C@@H]2C1=O	36.2*	-3.0	/	/	10.2	/
